The nature of assay [1]: ATG_TAL_CIS: Attagene CIS-FACTORIAL HepG2 Assay for human TAL Basal Promoter (AID 2282966; active = hit-call score of the fitted dose curve at least 0.9, where 1 is the maximum; inactive = score below 0.9;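 also: background control endpoint measuring basal TAL promoter reporter mRNA not a specific factor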). Particulars: HepG2 Attagene cis-factorial TAL promoter reporter; actives raise or lower the signal. An outline of the steps:
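Steps: transfect HepG2 with multiple reporter transcription units; dose 24 h; isolate RNA, reverse-transcribe, PCR-amplify, label with 6-FAM, digest with HpaI; resolve by capillary electrophoresis. Bidirectional fitting against DMSO baseline.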

Assay [2] can be described thus: ATG_TGFb_CIS: Attagene CIS-FACTORIAL HepG2 Assay for human Transforming Growth Factor (TGF) (AID 2282967; active = hit-call score of the fitted dose curve at least 0.9, where 1 is the maximum; inactive = score below 0.9). Particulars: HepG2 Attagene CIS TGFb reporter, mRNA transcription; actives raise or lower the signal. The method in brief:
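Liver HepG2 line, cis-factorial reporter panel, 24 h dosing. Quantitation: RT-PCR products labeled with 6-FAM, cut with HpaI, resolved by capillary electrophoresis; DMSO-referenced bidirectional analysis.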

The nature of assay [3]: ATG_VDRE_CIS: Attagene CIS-FACTORIAL HepG2 Assay for human Vitamin D Receptor Element (VDRE) (AID 2282968; active = hit-call score of the fitted dose curve at least 0.9, where 1 is the maximum; inactive = score below 0.9). Particulars: HepG2 VDRE cis-reporter transcription, actives raise or lower the signal. The method in brief: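 Transiently transfected HepG2 cells carrying cis-regulated reporter transcription units were exposed for 24 h. Reporter mRNA was measured by RT-PCR with fluorescent labelling and capillary electrophoresis, and fitted in both directions against DMSO.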

The target in assay [4] is Steroid hormone receptor ERR1 (Homo sapiens) (UniProt P11474). Put plainly: ATG_ERRa_TRANS: Attagene TRANS-FACTORIAL HepG2 Assay for human Estrogen-Related Receptor alpha (ERRa) (AID 2282971). Particulars: HepG2 Attagene TRANS reporter, ERRa transactivation. An outline of the steps: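 Signal gain relative to DMSO for an ERRa-Gal4 chimeric receptor, read as reporter mRNA by RT-PCR/capillary electrophoresis. Human HepG2 liver cells, transient multiplex reporter transfection, 24 h chemical exposure.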

For assay [5], the target named is X-box-binding protein 1 (Homo sapiens) (UniProt P17861). The assay is described as follows: ATG_Xbp1_CIS: Attagene CIS-FACTORIAL HepG2 Assay for human X-box Binding Protein 1 (XBP1) (AID 2282972; active = hit-call score of the fitted dose curve at least 0.9, where 1 is the maximum; inactive = score below 0.9). The conditions noted are these: HepG2 XBP1 cis-element reporter, Attagene multiplex; actives raise or lower the signal. An outline of the steps:
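HepG2, transient MRTU transfection (cis-promoter driven), 24 h compound exposure. Total RNA → oligo(dT) RT → PCR → 6-FAM labeling → HpaI cut → CE. Bidirectional fit vs DMSO.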

Assay [6] is described as follows: ATG_GAL4_TRANS: Attagene TRANS-FACTORIAL HepG2 Assay for GAL4 (Internal Marker) (AID 2282976). Particulars: HepG2 Attagene TRANS GAL4 internal marker reporter. An outline of the steps:
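Liver HepG2 line bearing multiplexed GAL4-UAS reporter constructs; 24 h chemical treatment. Transcripts were quantified as fluorescent fragments on capillary electrophoresis after RT-PCR and HpaI cut, with activity fitted upward from DMSO.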

Assay [7] addresses Oxysterols receptor LXR-alpha (Homo sapiens) (UniProt Q13133). Put plainly: ATG_LXRa_TRANS: Attagene TRANS-FACTORIAL HepG2 Assay for human Liver X Receptor alpha (LXRa) (AID 2282980). The conditions noted are these: HepG2 Attagene TRANS reporter, LXRa transactivation. An outline of the steps:
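In this multiplexed TRANS system, compounds act on HepG2 cells carrying GAL4-UAS reporter units and a receptor-GAL4 fusion for 24 h. Induced reporter RNA is amplified, fluorescently labelled and sized by capillary electrophoresis, with DMSO as baseline.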

The target of assay [8] is Oxysterols receptor LXR-beta (Homo sapiens) (UniProt P55055). The assay is described as follows: ATG_LXRb_TRANS: Attagene TRANS-FACTORIAL HepG2 Assay for human Liver X Receptor beta (LXRb) (AID 2282981). Particulars: HepG2 Attagene TRANS GAL4-LXRb reporter, mRNA. An outline of the steps: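 HepG2 cells transiently transfected with GAL4-UAS reporter units for chimeric NR-Gal4 proteins, dosed for 24 h. Reporter transcripts measured by RT-PCR and capillary electrophoresis; gain-of-signal fitting relative to DMSO.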

Assay [9] can be described thus: ATG_M_06_TRANS: Attagene TRANS-FACTORIAL HepG2 Assay for M06 Transcription Factor (Internal Marker) (AID 2282983).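 Also: reporter transcript level by RT-PCR then capillary electrophoresis fluorescence.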 Particulars: HepG2 Attagene TRANS M06 internal marker reporter. The method in brief: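 Internal-marker background readout from a multiplexed TRANS reporter system in HepG2; 24 h dosing; mRNA induction quantified by RT-PCR plus capillary electrophoresis fluorescence; DMSO as negative control and baseline.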

For assay [10], the target named is Transcriptional activator Myb (Homo sapiens) (UniProt P10242). Put plainly: ATG_Myb_CIS: Attagene CIS-FACTORIAL HepG2 Assay for human Myeloblastosis (Myb) Proto-Oncogene Transcription Factor (AID 2282986; active = hit-call score of the fitted dose curve at least 0.9, where 1 is the maximum; inactive = score below 0.9). Particulars: HepG2 Attagene CIS-FACTORIAL Myb reporter transcription; actives raise or lower the signal. The method in brief: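 Fluorescence signals from capillary electrophoresis of RT-PCR-amplified reporter cDNA give the read-out. Cells: HepG2 transfected with multiple cis-regulated reporter units. Exposure lasts 24 hours; DMSO defines baseline for gain or loss of signal.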

Assay [11] deals with Nuclear respiratory factor 1 (Homo sapiens) (UniProt Q16656). Put plainly: ATG_NRF1_CIS: Attagene CIS-FACTORIAL HepG2 Assay for human Nuclear Respiratory Factor 1 (NRF1) Orphan Gene (AID 2282987; active = hit-call score of the fitted dose curve at least 0.9, where 1 is the maximum; inactive = score below 0.9). The conditions noted are these: HepG2 NRF1 cis-element reporter, Attagene multiplex; actives raise or lower the signal. The method in brief:
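Transcriptional reporter readout, one component of a 52-endpoint multiplexed HepG2 panel. Exposure 24 h; mRNA detected via RT-PCR and fluorescent capillary electrophoresis; fitting in both directions against DMSO.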

For assay [12], the target named is Estrogen-related receptor gamma (Homo sapiens) (UniProt P62508). The assay is described as follows: ATG_ERRg_TRANS: Attagene TRANS-FACTORIAL HepG2 Assay for human Estrogen-Related Receptor gamma (ERRg) (AID 2282977).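 Also: hits increase reporter signal over DMSO so potencies reflect activators.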 Particulars: HepG2 Attagene TRANS reporter, ERRg transactivation. The method in brief: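 HepG2 cells transiently transfected with multiplexed GAL4-UAS reporter units driven by chimeric NR-Gal4 proteins; 24 h exposure. Reporter mRNA quantified by RT-PCR, fluorescent labelling, HpaI digestion and capillary electrophoresis; gain of signal vs DMSO.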

Assay [13] deals with Glucocorticoid receptor (Homo sapiens) (UniProt P04150). The assay is described as follows: ATG_GR_TRANS: Attagene TRANS-FACTORIAL HepG2 Assay for human Glucocorticoid Receptor (GR) (AID 2282978).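 Also: activators score as hits since higher reporter transcript over DMSO is fitted.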 Particulars: HepG2 Attagene TRANS GR reporter, mRNA transcription. An outline of the steps: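 Measurement of GAL4-UAS-driven reporter mRNA in human HepG2 liver cells 24 h post-dosing, using RT-PCR with fluorescent labelling and capillary electrophoresis; the transfected constructs report exogenous NR-GAL4 chimera activity, fitted upward against DMSO.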

For assay [14], the target named is Bile acid receptor (Homo sapiens) (UniProt Q96RI1). Put plainly: ATG_FXR_TRANS: Attagene TRANS-FACTORIAL HepG2 Assay for Farnesoid X Receptor (FXR) (AID 2282979).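 Also: hits raise reporter mRNA above DMSO so AC50 marks FXR activation.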 The conditions noted are these: HepG2 Attagene TRANS FXR-GAL4 reporter transcription. The method in brief:
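After 24 h chemical treatment of transfected HepG2 cells, GAL4-UAS reporter transcripts driven by an exogenous FXR-GAL4 fusion were measured by RT-PCR and capillary electrophoresis. Increases over DMSO were fitted.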

Assay [15] is described as follows: ATG_M_32_TRANS: Attagene TRANS-FACTORIAL HepG2 Assay for M32 Transcription Factor (Internal Marker) (AID 2282984).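 Also: transcript level of a background control reporter unit measured by RT-PCR and capillary electrophoresis.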 The conditions noted are these: HepG2 Attagene TRANS M32 internal marker reporter. The method in brief: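 HepG2 cells transiently transfected with GAL4-UAS reporter units, dosed for 24 hours. Reporter mRNA quantified by RT-PCR, 6-FAM labelling, HpaI digestion and capillary electrophoresis; internal-marker signal fitted upward relative to DMSO.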

Assay [16] deals with Nuclear receptor subfamily 4 group A member 2 (Homo sapiens) (UniProt P43354). The assay is described as follows: ATG_NURR1_TRANS: Attagene TRANS-FACTORIAL HepG2 Assay for human Nuclear Receptor Related Protein 1 (NURR1) (AID 2282985). Particulars: HepG2 Attagene TRANS reporter, mRNA readout. An outline of the steps:
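HepG2 cells transiently transfected with NURR1-Gal4 chimera and GAL4-UAS reporter units; after 24 hr compound exposure, reporter mRNA quantified by RT-PCR and capillary electrophoresis; gain of signal fitted against DMSO.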

The nature of assay [17]: ATG_M_19_TRANS: Attagene TRANS-FACTORIAL HepG2 Assay for M19 Transcription Factor (Internal Marker) (AID 2282974). The conditions noted are these: HepG2 Attagene TRANS-FACTORIAL M19 internal marker reporter. The method in brief: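 Measured here: internal-marker reporter transcript from HepG2 cells transfected with MRTUs, harvested at 24 h. cDNA PCR products were 6-FAM labelled by primer extension, cut with HpaI for 2 h at 37 C, and resolved by CE.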

Assay [18] addresses Hepatocyte nuclear factor 4-alpha (Homo sapiens) (UniProt P41235). Put plainly: ATG_HNF4a_TRANS: Attagene TRANS-FACTORIAL HepG2 Assay for human Hepatocyte Nuclear Factor 4 alpha (HNF4a) (AID 2282982). The conditions noted are these: HepG2 HNF4a transactivation reporter, mRNA readout. The method in brief: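 HepG2 cells transiently transfected with HNF4a-Gal4 chimera and GAL4-UAS reporter units, dosed for 24 h. Reporter mRNA measured by RT-PCR, fluorescent primer extension and capillary electrophoresis; gain-of-signal fitted relative to DMSO.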

Inconclusive results are not listed. Active and inactive are the calls of the source. The calls were made as follows, unless noted: active = hit-call score of the fitted dose curve at least 0.9, where 1 is the maximum; inconclusive = response in the unintended direction; inactive = score below 0.9.

Among the data in PubChem BioAssay (EPA / NIEHS) are outcome and AC50 values, retold here.

Usually AC50 stands for the concentration at which the activity in the assay is half-maximal.

Oxysterols receptor LXR-beta (Homo sapiens), sequence (P55055 whole entry, looked up, the tested form may be a part): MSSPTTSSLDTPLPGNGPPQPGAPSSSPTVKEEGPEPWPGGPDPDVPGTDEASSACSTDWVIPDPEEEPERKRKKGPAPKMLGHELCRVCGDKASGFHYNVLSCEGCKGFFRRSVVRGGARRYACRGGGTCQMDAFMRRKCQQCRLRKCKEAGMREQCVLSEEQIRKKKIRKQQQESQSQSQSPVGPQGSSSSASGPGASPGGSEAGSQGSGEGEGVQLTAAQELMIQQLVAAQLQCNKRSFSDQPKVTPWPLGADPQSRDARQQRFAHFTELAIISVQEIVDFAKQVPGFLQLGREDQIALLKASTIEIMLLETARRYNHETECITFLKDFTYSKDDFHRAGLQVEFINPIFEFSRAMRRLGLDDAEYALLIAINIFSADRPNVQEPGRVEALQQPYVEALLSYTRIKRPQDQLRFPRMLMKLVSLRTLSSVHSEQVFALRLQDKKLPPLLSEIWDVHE
Nuclear receptor subfamily 4 group A member 2 (Homo sapiens), sequence (P43354 whole entry, looked up, the tested form may be a part): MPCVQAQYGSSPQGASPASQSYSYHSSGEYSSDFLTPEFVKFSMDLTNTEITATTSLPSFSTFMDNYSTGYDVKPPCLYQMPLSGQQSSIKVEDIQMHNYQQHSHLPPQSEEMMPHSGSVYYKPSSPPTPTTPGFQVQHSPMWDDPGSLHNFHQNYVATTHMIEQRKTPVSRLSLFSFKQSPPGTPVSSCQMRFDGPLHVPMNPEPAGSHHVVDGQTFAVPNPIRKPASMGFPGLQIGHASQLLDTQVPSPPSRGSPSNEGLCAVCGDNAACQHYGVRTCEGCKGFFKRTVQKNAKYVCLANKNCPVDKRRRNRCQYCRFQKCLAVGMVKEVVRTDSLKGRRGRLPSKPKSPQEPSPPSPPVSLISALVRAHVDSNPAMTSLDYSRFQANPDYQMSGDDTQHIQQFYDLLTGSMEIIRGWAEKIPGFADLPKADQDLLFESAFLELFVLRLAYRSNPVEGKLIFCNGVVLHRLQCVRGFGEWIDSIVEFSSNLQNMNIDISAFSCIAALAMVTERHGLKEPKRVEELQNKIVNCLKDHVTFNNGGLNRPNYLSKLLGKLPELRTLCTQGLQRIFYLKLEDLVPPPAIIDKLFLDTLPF
X-box-binding protein 1 (Homo sapiens), sequence (P17861 whole entry, looked up): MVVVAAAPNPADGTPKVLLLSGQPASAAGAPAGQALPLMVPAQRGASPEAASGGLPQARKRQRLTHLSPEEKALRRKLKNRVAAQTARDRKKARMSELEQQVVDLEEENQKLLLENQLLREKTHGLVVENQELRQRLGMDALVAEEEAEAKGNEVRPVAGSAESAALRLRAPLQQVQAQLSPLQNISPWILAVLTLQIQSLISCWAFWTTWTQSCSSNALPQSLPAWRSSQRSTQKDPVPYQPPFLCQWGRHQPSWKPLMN
Steroid hormone receptor ERR1 (Homo sapiens), sequence (P11474 whole entry, looked up, the tested form may be a part): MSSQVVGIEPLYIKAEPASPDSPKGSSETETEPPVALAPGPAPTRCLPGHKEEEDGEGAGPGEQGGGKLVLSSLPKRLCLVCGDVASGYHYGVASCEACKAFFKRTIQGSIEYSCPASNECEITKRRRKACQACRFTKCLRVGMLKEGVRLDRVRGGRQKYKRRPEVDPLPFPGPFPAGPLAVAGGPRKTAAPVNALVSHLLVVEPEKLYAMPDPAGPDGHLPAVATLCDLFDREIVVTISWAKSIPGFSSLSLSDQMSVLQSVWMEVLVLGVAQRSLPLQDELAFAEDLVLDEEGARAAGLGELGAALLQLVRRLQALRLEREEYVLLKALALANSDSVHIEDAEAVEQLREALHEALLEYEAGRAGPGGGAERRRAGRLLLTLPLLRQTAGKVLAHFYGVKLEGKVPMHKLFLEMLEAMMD
Transcriptional activator Myb (Homo sapiens), sequence (P10242 whole entry, looked up): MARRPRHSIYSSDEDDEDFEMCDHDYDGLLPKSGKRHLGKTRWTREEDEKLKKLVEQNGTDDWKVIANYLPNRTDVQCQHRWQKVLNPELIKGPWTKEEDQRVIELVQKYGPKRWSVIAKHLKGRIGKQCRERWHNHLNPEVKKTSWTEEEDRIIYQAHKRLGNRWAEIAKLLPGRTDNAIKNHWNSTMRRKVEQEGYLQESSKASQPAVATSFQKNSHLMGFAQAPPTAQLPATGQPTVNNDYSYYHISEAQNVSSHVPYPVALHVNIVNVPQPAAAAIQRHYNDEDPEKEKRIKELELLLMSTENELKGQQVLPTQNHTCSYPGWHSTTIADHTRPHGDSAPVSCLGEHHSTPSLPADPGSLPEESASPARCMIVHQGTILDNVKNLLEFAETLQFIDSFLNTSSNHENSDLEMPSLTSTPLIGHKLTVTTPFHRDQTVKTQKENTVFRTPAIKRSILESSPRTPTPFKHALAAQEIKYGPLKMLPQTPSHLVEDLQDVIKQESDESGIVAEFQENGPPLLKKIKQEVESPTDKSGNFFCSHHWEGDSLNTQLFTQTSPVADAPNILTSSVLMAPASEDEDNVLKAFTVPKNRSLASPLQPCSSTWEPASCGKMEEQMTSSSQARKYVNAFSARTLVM
Nuclear respiratory factor 1 (Homo sapiens), sequence (Q16656 whole entry, looked up): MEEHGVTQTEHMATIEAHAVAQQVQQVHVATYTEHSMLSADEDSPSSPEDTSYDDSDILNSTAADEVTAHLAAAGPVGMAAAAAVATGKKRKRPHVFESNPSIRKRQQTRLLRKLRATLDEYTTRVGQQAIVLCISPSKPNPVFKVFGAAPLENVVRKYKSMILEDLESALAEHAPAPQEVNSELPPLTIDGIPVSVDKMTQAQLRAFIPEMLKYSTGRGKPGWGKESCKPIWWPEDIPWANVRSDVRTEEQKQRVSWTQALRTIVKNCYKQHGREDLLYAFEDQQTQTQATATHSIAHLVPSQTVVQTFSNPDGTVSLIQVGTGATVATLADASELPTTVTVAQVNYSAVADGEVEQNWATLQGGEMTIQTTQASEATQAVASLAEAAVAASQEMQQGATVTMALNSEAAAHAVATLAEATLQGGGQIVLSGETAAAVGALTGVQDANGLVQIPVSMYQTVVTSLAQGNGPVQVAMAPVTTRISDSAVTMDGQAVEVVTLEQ
Oxysterols receptor LXR-alpha (Homo sapiens), sequence (Q13133 whole entry, looked up, the tested form may be a part): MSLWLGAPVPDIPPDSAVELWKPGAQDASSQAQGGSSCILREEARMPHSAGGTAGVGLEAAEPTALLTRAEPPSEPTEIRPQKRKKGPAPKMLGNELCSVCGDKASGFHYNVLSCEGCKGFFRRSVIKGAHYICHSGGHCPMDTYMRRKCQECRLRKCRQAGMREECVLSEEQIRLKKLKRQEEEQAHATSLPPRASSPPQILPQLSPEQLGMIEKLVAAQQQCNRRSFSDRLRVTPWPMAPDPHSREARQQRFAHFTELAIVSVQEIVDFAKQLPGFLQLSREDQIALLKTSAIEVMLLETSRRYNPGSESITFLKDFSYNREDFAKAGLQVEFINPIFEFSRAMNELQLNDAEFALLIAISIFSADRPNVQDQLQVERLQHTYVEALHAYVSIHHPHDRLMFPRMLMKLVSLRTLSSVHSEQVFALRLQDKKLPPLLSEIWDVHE
Estrogen-related receptor gamma (Homo sapiens), sequence (P62508 whole entry, looked up, the tested form may be a part): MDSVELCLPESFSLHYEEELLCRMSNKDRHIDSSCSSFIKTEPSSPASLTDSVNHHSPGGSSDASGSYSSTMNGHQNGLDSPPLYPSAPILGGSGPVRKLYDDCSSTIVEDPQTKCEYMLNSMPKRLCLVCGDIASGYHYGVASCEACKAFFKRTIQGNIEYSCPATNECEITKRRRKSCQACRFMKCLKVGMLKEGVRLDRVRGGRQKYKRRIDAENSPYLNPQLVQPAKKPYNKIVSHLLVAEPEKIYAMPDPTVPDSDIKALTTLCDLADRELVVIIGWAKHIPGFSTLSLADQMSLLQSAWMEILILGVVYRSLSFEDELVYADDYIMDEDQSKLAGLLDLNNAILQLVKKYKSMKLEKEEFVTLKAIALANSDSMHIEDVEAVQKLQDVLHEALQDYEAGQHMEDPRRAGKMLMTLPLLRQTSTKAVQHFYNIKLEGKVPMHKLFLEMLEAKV
Hepatocyte nuclear factor 4-alpha (Homo sapiens), sequence (P41235 whole entry, looked up, the tested form may be a part): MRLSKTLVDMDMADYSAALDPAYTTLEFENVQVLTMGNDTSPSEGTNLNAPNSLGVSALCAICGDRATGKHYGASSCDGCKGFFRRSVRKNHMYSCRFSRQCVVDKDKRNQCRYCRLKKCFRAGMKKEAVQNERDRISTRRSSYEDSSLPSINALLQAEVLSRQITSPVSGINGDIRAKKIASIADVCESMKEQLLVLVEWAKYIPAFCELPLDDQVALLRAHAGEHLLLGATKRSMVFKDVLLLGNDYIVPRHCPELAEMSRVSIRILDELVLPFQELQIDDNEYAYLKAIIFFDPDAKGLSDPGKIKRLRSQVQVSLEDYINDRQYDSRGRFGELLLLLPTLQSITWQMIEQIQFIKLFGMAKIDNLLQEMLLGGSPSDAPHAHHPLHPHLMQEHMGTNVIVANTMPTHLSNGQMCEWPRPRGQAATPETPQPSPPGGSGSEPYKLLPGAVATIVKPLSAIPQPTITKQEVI
Bile acid receptor (Homo sapiens), sequence (Q96RI1 whole entry, looked up, the tested form may be a part): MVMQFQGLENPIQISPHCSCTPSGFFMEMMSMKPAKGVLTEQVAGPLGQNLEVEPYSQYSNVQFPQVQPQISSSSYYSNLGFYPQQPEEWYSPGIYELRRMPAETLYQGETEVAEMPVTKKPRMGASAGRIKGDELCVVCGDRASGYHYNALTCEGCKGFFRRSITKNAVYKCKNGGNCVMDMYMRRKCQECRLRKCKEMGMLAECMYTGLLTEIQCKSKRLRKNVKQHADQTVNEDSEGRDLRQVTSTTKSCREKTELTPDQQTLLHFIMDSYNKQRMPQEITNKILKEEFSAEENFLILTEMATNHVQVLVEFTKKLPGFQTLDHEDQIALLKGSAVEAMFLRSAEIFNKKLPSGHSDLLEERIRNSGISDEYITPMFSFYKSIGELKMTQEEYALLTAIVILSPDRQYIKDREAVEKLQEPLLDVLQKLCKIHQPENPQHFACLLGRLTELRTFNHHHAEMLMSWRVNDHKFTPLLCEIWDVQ

For `ON=C1CCCCC1`, the compound was classed as inactive in assay [1], in assay [2], in assay [3], in assay [4], in assay [5] and in [6]. Also, the compound was classed as inactive in assay [7], in assay [8], in [9], in assay [10] and in assay [11].
For the compound `Cc1ccc(S(=O)(=O)Oc2ccc(N=Nc3ccc(-c4ccc(N=Nc5c(O)ccc6cc(S(=O)(=O)O)cc(S(=O)(=O)O)c56)c(C)c4)cc3C)cc2)cc1`, the call in assay [1], in assay [4], in assay [5], in [6], in assay [12] and in assay [13] was inactive. Besides, the outcome in assay [14], in [7], in assay [8], in [15], in assay [16] and in assay [10] was inactive. The result in [11] was inactive. The AC50 in assay [2] is 40.6 µM (active); in assay [3], 14.1 µM (active).
With `c1ccc2[nH]cnc2c1`, the outcome in assay [1], in assay [2], in assay [3], in assay [5], in [17] and in assay [6] was inactive. The outcome in assay [14], in assay [7], in assay [18], in [15], in assay [16] and in assay [10] was inactive. Besides, the result in assay [11] was inactive.
For the compound `CCCCCCCC(=O)OCCCCCC`, the call in assay [1], in assay [2], in assay [3], in assay [4], in [5] and in [17] was inactive. Also, the compound was classed as inactive in assay [7], in assay [18], in assay [9], in assay [15], in assay [16] and in assay [10]. Moreover, in [11], the result was inactive.
For `CC(O)C1CCCCC1` (stereo unspecified), the outcome in assay [1], in assay [2], in assay [3], in assay [4], in assay [5] and in [6] was inactive. In addition, the compound was classed as inactive in assay [12], in [13], in [7], in assay [8], in assay [9] and in assay [15]. Moreover, the compound was called inactive in assay [10] and in [11].
On to `CC(C)(N=C=O)c1cccc(C(C)(C)N=C=O)c1`, for which the compound was called inactive in [1], in assay [2], in [3], in assay [4], in [5] and in assay [6]. In addition, the compound was called inactive in [12], in assay [13], in assay [7], in assay [9], in assay [15] and in assay [16]. The outcome in assay [10] and in [11] was inactive.
On to `CC=CC=CCOC(=O)C(C)C`, for which the compound was called inactive in assay [1], in assay [2], in [3], in assay [5], in [17] and in assay [6]. Further, the result in [13], in assay [8], in assay [18], in [15], in assay [16] and in [10] was inactive. In addition, in assay [11], the call was inactive.
As for `CCC1CCCCC1`, the compound was called inactive in assay [1], in assay [2], in assay [3], in assay [4], in assay [5] and in [7]. For the same compound, the compound was classed as inactive in [10] and in assay [11].
`Nc1ccc(Cl)c([N+](=O)[O-])c1`: the result in assay [1], in assay [2], in assay [3], in assay [5], in assay [17] and in assay [6] was inactive. For the same compound, the call in [13], in assay [18], in assay [9], in assay [15], in [16] and in [11] was inactive.
Take `CN1C(=O)c2ccccc2C1=O`: the compound was called inactive in assay [1], in [2], in [3], in assay [4], in assay [5] and in assay [6]. In addition, the compound was called inactive in assay [12], in [13], in [18], in assay [9], in assay [16] and in [10]. Also, the compound was classed as inactive in assay [11].
